The record followed here is PubChem BioAssay AID651692 (Broad Institute, 2012).

Results with a measured potency or affinity are listed apart. Active and inactive are the calls of the source.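 How the source made its calls: active means fitted half-maximal concentration for loss of cell signal no higher than twice the top valid tested concentration; inconclusive means flat curve at 30 to 70% inhibition, or poor fit; inactive means flat within 30%, signal rise, or potency above limit.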

The test in a line: MDA-MB-231 cell growth inhibition, dose response, cytotoxicity control for RAD54 inhibitor project, CellTiter-Glo luminescence, cherry-pick (AID 651692).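 Further: more negative values mean stronger loss of viable cell signal.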 The following applies: MDA-MB-231 viability, 24 h; series mostly up to 26 µM. (Cellular ATP, detected with luciferase, serves as a proxy for viable cell number.)
Regarding `CCN(CC)CCNc1nc(SC)nc2sc3c(c12)CCN(C)C3`, the molecule was classed as inactive.

`Cc1ccc2nc3c(c(N)c2c1)CCN3C`: the result was inactive.

On to `CCOC(=O)c1c(C)n(C)c2ccc(OCC(O)CN3CCC(C)CC3)cc12` (stereo not given), for which the molecule was called inactive.

In the case of `COc1cc2c3c(cccc3c1)C(=O)N(CCN1CCCC1)C2=O`, the result was inactive.

For the molecule `CN(C)CCCNc1c2c(nc3ccccc13)CCC2`, the result was inactive.

Turning to `OCCN1CCN(c2ncnc3sc(-c4ccccc4)cc23)CC1`, the outcome was inactive.

`CC1CCN(CCCNC(=O)c2cc3c(=O)n(C)c4ccccc4c3n2C)CC1`: the result was inactive.

As for `CCOC(=O)c1cnc2c(ccc3ccccc32)c1NCCN(C)C`, the outcome was inactive.

Regarding `CN(C)CCCNc1nc2cc(-c3ccccc3)sc2c(=O)n1C`, the call was inactive.

As to `Cc1cccn2c(=O)c3cc(C(=O)NCCN4CCOCC4)c(=N)n(CCCN4CCOCC4)c3nc12`, the result was inactive.

As for `CCN(CC)CCn1c2ccc(Cl)cc2c2nc(C)sc21`, the molecule was called inactive.

In the case of `O=C(Nc1nnc(COc2ccc(F)cc2)s1)c1ccco1`, the result was inactive.

Consider `COc1ccc(CCNC(=O)c2cc3c(=O)n4cccc(C)c4nc3n(CCCN3CCOCC3)c2=N)cc1`, for which the molecule was classed as inactive.

Turning to `CN(C)CCCNc1nc2cc(-c3ccc(F)cc3)sc2c(=O)n1C`, the molecule was classed as inactive.

Consider `COc1ccc(OC)c(Nc2nc(NCCCN(C)C)nc(N)c2[N+](=O)[O-])c1`, for which the molecule was called inactive.

On to `Cc1cc(N2CCN(C)CC2)nc2ccc(NC(=S)NCCCN3CCc4ccccc4C3)cc12`, for which the call was inactive.

Take `O=c1c2ccccc2oc2cc(NCCCN3CCOCC3)ccc12`: the molecule was called inactive.

With `Cc1c(-c2cc(Br)ccc2O)nc2cc3c(cc2c1C)OCO3`, the molecule was classed as inactive.

As to `COc1cc(-c2cnc3c(NC=O)cc(-c4cccc(C(=O)NCCN(C)C)c4)cn23)cc(OC)c1OC`, the result was inactive.

For `c1cc2c3c(cccc3c1)C(N1CCCCC1)=N2`, the call was inactive.
